Structures can show the parent of a compound that is named as a salt. ± gives the standard deviation of the averaged measurements.
These compounds were tested on Toxoplasma gondii RH (in HFF) (assay: parasite growth relative to the screen mean (all compounds = 100%); higher = less inhibition of parasite growth). Conditions: 5 µM; 72 h; oxygen 21 %.
Procedure, shortened: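 Library compounds, held as 10 mM DMSO stocks, were pinned to 5 µM final onto confluent human foreskin fibroblasts in 96-well plates. The cells were infected within 2 h with RH β-Gal–GFP Toxoplasma (MOI 1:5), grown 72 h at 21% O2, and assayed for parasite number by CPRG β-Gal using in-plate standard curves. Growth is reported relative to the screen mean, in which all compounds = 100%, averaged over two screens, and CellTiter-Blue checked uninfected host-cell viability.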

Point of comparison: `C=C(C)CN1CC[C@@]23c4c5ccc(O)c4O[C@H]2c2[nH]c4ccccc4c2C[C@]3(O)C1C5` [SDM25N hydrochloride], parasite growth 77.5 ± 21%. Against it:
- Clc1ccc(C2=CCCC3CCC2N3)cn1 (stereo not drawn) [UB 165 fumarate] — within error, 106 ± 11%
- Cc1ccc2c(c1)C1(CCN(CCc3nc(-c4ccccc4)oc3C)CC1)OC(=O)N2 — within error, 96.7 ± 3.8%
- CC(C)(C)NCC(O)COc1cccc2[nH]c(C#N)cc12 (stereo not drawn) [Cyanopindolol hemifumarate] — higher, 130 ± 6.7%
- CCCN1CCC[C@@H]2Cc3n[nH]cc3C[C@H]21 [(-)-Quinpirole hydrochloride] — higher, 143.8 ± 1.3%
- S=C(NC1CCCCC1)N1CCC(c2cnc[nH]2)CC1 [Thioperamide] — higher, 124 ± 20%
- C[C@@H]1O[C@@H](O[C@H]2C[C@@H](O)[C@]3(CO)[C@H]4[C@H](O)C[C@]5(C)[C@@H](C6=CC(=O)OC6)CC[C@]5(O)[C@@H]4CC[C@]3(O)C2)[C@H](O)[C@H](O)[C@H]1O [Ouabain] — within error, 52.8 ± 8.2%
- CCCN(CCC)C1CCc2cccc(O)c2C1 (stereo not drawn) [8-Hydroxy-DPAT hydrobromide] — higher, 121 ± 11%
- CC(=O)NCCc1c[nH]c2ccccc12 [N-Acetyltryptamine] — higher, 146 ± 7.5%
- O=C(N[C@H]1CN2CCC1CC2)c1ccc(Cl)cc1 — higher, 146 ± 25%
- Cc1cccc(C(C)c2c[nH]cn2)c1C (stereo not drawn) [Medetomidine hydrochloride] — lower, 24.7 ± 22%
- C[C@H](Cc1ccc(OCC(=O)O)cc1)NC[C@H](O)c1cccc(Cl)c1 — within error, 90.6 ± 30%
- c1cc(Cc2cnc[nH]2)ccn1 [Immethridine dihydrobromide] — higher, 133 ± 31%
- NC(N)=Nc1ccc2[nH]c3c(c2c1)C[C@@]1(O)[C@H]2Cc4ccc(O)c5c4[C@@]1(CCN2CC1CC1)[C@H]3O5 [GNTI dihydrochloride] — higher, 124 ± 2.5%
- O=C(CCCN1CCC2(CC1)C(=O)N(Cc1cccc(F)c1)CN2c1ccccc1)c1ccc(F)cc1 [3'-Fluorobenzylspiperone maleate] — lower, < 0%
- O[C@H]1[C@H](O)[C@@H](O)CN2CC[C@H](O)[C@H]12 [Castanospermine] — higher, 150 ± 7.6%
- Cc1[nH]c2ccc(O)cc2c1CCN [2-Methyl-5-hydroxytryptamine hydrochloride] — higher, 139 ± 37%
- CC(CN)CC(=O)O (stereo not drawn) [3-Methyl-GABA] — higher, 119 ± 4.7%
- c1ccc(CCCCN2CCC(c3ccccc3)CC2)cc1 [4-PPBP maleate] — within error, 82.8 ± 5.3%
- CCC[C@@H]1CC2=CC(=O)CC[C@]2(C)[C@H]2CC[C@@]3(C)[C@@H](CC[C@@]3(O)CCC(=O)O)[C@H]12 — within error, 75.2 ± 19%
- CN1[C@@H]2CC[C@H]1C[C@@H](OC(c1ccc(F)cc1)c1ccc(F)cc1)C2 [3α-Bis-(4-fluorophenyl) methoxytropane hydrochloride] — within error, 40.3 ± 22%
- Cc1nnc2ccc(-c3cccc(C(F)(F)F)c3)nn12 — higher, 126 ± 14%
- NCCc1c[nH]c2ccc(O)cc12 [Serotonin] — within error, 106 ± 15%
- CN1[C@@H]2C[C@@H](OC(=O)[C@H](CO)c3ccccc3)C[C@H]1[C@@H]1O[C@@H]12 [Scopolamine hydrobromide] — within error, 83.5 ± 48%
- COC(=O)/C=C/C(=O)N[C@@H]1CC[C@@]2(O)[C@H]3Cc4ccc(O)c5c4[C@@]2(CCN3CC2CC2)[C@H]1O5 [β-Funaltrexamine hydrochloride] — within error, 74.5 ± 28%
- CCCN(CCC)C1CCc2ccc(O)cc2C1 (stereo not drawn) [7-Hydroxy-DPAT hydrobromide] — within error, 67.2 ± 33%
- COC1(C[S@+]([O-])c2ccccc2)CCN(CCc2c[nH]c3ccc(F)cc23)CC1 — within error, 67.1 ± 9.3%
- CCCCC1(C2CCCC2)Cc2cc(OCCCC(=O)O)c(Cl)c(Cl)c2C1=O (stereo not drawn) — higher, 124 ± 5%
- OC1CCCCC1N1CCC(c2ccccc2)CC1 (racemic) [(±)-Vesamicol hydrochloride] — within error, 100 ± 8.3%
- COc1cc2c(cc1OC)C1CC(=O)C(CC(C)C)CN1CC2 (stereo not drawn) [Tetrabenazine] — higher, 132 ± 1.5%
- COC(=O)[C@@H](N)CCCNC(=N)N[N+](=O)[O-] [L-NAME hydrochloride] — within error, 81.5 ± 24%
- CCNC(=O)[C@H]1O[C@@H](n2cnc3c(N)ncnc32)[C@H](O)[C@@H]1O — within error, 93 ± 12%
- O=C1CN=C(c2cccc(Br)c2)c2oc3ccccc3c2N1 — within error, 96 ± 4.5%
- C[C@H](N)Cc1cnc[nH]1 [(S)-(+)-a-Methylhistamine dihydrobromide] — higher, 113 ± 11%
- COc1cc(N)c(Cl)cc1C(=O)NC1CN2CCC1CC2 (stereo not drawn) [Zacopride hydrochloride] — higher, 142 ± 12%
- COc1cc2c(c(OC)c1OC)-c1ccc(OC)c(=O)cc1[C@@H](NC(C)=O)CC2 [Colchicine] — within error, 115 ± 27%
- Cc1onc(O)c1CC(N)C(=O)O (racemic) [(RS)-AMPA hydrobromide] — higher, 121 ± 16%
- O=Cc1cn(Cc2ccc(Cl)cc2)c2ccccc12 [Oncrasin 1] — within error, 113 ± 44%
